This is an account of results in the supplement of paper PMC9337992.

± gives the standard deviation of the averaged measurements.

The first test has as its system BT549. In words: cell proliferation (confluence) relative to DMSO control; higher = less growth inhibition. Conditions: 5 uM; 6 d. The gist of the method: (§1)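 Plates with 384 wells were seeded with triple-negative breast cancer cell lines at 500 cells per well, and epigenetic chemical probes in DMSO were added once the cells had attached, at a final 5 μM for 6 d. Imaging used an IncuCyte ZOOM with a ×10 objective in phase-contrast, and analysis used Incucyte 2016 software. With four replicate wells per compound, confluence was normalised to wells holding DMSO alone.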
Take `O=C(O)CNC(=O)c1c(O)c2ccccc2n(Cc2ccccc2)c1=O`: the cell proliferation was found to be 99.17 ± 0.41%.
Still for that read-out and setting: the value for `COc1cc(C(=O)N2CC[C@@H](O)[C@@H](N)C2)cc2nc(-c3cc4ccccc4n3CC3CC3)n(C)c12` was 97.5 ± 1.7%.
In the case of `c1ccc([C@@H]2C[C@H]2NC2CCNCC2)cc1`, the cell proliferation came out at 99.73 ± 0.11%.

The next test relates to CAL120. The description is as above. The following applies: 5 uM; 6 d. Summed up:
as §1
`O=C(O)CNC(=O)c1c(O)c2ccccc2n(Cc2ccccc2)c1=O` yielded a cell proliferation of 88.7 ± 5.2%.
Still for that read-out and setting: for `COc1cc(C(=O)N2CC[C@@H](O)[C@@H](N)C2)cc2nc(-c3cc4ccccc4n3CC3CC3)n(C)c12` the value was 97.9 ± 2.2%.
Compound `c1ccc([C@@H]2C[C@H]2NC2CCNCC2)cc1` gave a cell proliferation of 90.8 ± 1.6%.

Another test has as its system HCC1143. The test is described as above. The following applies: 5 uM; 6 d. The gist of the method: as §1
Compound `O=C(O)CNC(=O)c1c(O)c2ccccc2n(Cc2ccccc2)c1=O` registered a cell proliferation of 97.3 ± 1.9%.
Same read-out and setting: the value for `COc1cc(C(=O)N2CC[C@@H](O)[C@@H](N)C2)cc2nc(-c3cc4ccccc4n3CC3CC3)n(C)c12` was 97.3 ± 1.2%.
For the compound `c1ccc([C@@H]2C[C@H]2NC2CCNCC2)cc1`, the cell proliferation was found to be 97.61 ± 0.58%.

Another test concerns HCC1395. The description is as above. Conditions: 5 uM; 6 d. Summed up:
as §1
`O=C(O)CNC(=O)c1c(O)c2ccccc2n(Cc2ccccc2)c1=O` came in with a cell proliferation of 99.51 ± 0.21%.
Still for that read-out and setting: for `COc1cc(C(=O)N2CC[C@@H](O)[C@@H](N)C2)cc2nc(-c3cc4ccccc4n3CC3CC3)n(C)c12` the value was 99.953 ± 0.017%; for `c1ccc([C@@H]2C[C@H]2NC2CCNCC2)cc1`, 99.99 ± 0.0084%.

A further test relates to HCC153. Described as above. Conditions: 5 uM; 6 d. The gist of the method: as §1
As to `O=C(O)CNC(=O)c1c(O)c2ccccc2n(Cc2ccccc2)c1=O`, the cell proliferation worked out at 83.7 ± 4.2%.
In turn, `COc1cc(C(=O)N2CC[C@@H](O)[C@@H](N)C2)cc2nc(-c3cc4ccccc4n3CC3CC3)n(C)c12` registered a cell proliferation of 59.2 ± 12%.
On the same count and under the same terms, the value for `c1ccc([C@@H]2C[C@H]2NC2CCNCC2)cc1` was 86.3 ± 2.5%.

Another test concerns HCC1806. The description is as above. Conditions: 5 uM; 6 d. Summed up: as §1
For `O=C(O)CNC(=O)c1c(O)c2ccccc2n(Cc2ccccc2)c1=O`, the cell proliferation was determined as 98.07 ± 0.77%.
Compound `COc1cc(C(=O)N2CC[C@@H](O)[C@@H](N)C2)cc2nc(-c3cc4ccccc4n3CC3CC3)n(C)c12` registered a cell proliferation of 79.3 ± 7.7%.
`c1ccc([C@@H]2C[C@H]2NC2CCNCC2)cc1` returned a cell proliferation of 99.68 ± 0.28%.

A further test deals with HCC38. The description is as above. The following applies: 5 uM; 6 d. Summed up:
as §1
On to `O=C(O)CNC(=O)c1c(O)c2ccccc2n(Cc2ccccc2)c1=O`, for which the cell proliferation was 98.2 ± 1.1%.
For `COc1cc(C(=O)N2CC[C@@H](O)[C@@H](N)C2)cc2nc(-c3cc4ccccc4n3CC3CC3)n(C)c12`, the cell proliferation came out at 99.49 ± 0.46%.
`c1ccc([C@@H]2C[C@H]2NC2CCNCC2)cc1`: the cell proliferation worked out at 99.69 ± 0.18%.

A further test concerns HCC70. The description is as above. The following applies: 5 uM; 6 d. Summed up:
as §1
In turn, `O=C(O)CNC(=O)c1c(O)c2ccccc2n(Cc2ccccc2)c1=O` showed a cell proliferation of 98.48 ± 0.74%.
Take `COc1cc(C(=O)N2CC[C@@H](O)[C@@H](N)C2)cc2nc(-c3cc4ccccc4n3CC3CC3)n(C)c12`: the cell proliferation is 88.1 ± 8%.
The same measure, in the same setting: the value for `c1ccc([C@@H]2C[C@H]2NC2CCNCC2)cc1` was 90.9 ± 5.3%.

The next test has as its system Hs578-T. Described as above. The following applies: 5 uM; 6 d. Summed up:
as §1
In the case of `O=C(O)CNC(=O)c1c(O)c2ccccc2n(Cc2ccccc2)c1=O`, the cell proliferation came to 95 ± 1.8%.
The same measure, in the same setting: the value for `COc1cc(C(=O)N2CC[C@@H](O)[C@@H](N)C2)cc2nc(-c3cc4ccccc4n3CC3CC3)n(C)c12` was 97.5 ± 1.4%.
In turn, `c1ccc([C@@H]2C[C@H]2NC2CCNCC2)cc1` had a cell proliferation of 96.3 ± 1.6%.

In another test the test system is MB157. The description is as above. Conditions: 5 uM; 6 d. The gist of the method: as §1
In turn, `O=C(O)CNC(=O)c1c(O)c2ccccc2n(Cc2ccccc2)c1=O` came in with a cell proliferation of 95.4 ± 3.5%.
In the case of `COc1cc(C(=O)N2CC[C@@H](O)[C@@H](N)C2)cc2nc(-c3cc4ccccc4n3CC3CC3)n(C)c12`, the cell proliferation worked out at 90.8 ± 11%.
On the same count and under the same terms, the value for `c1ccc([C@@H]2C[C@H]2NC2CCNCC2)cc1` was 86.3 ± 7.8%.

For a further test, the system named is SUM149-PT. The description is as above. The following applies: 5 uM; 6 d. The gist of the method: as §1
Regarding `O=C(O)CNC(=O)c1c(O)c2ccccc2n(Cc2ccccc2)c1=O`, the cell proliferation was determined as 88 ± 5%.
Regarding `COc1cc(C(=O)N2CC[C@@H](O)[C@@H](N)C2)cc2nc(-c3cc4ccccc4n3CC3CC3)n(C)c12`, the cell proliferation worked out at 87.2 ± 9.1%.
`c1ccc([C@@H]2C[C@H]2NC2CCNCC2)cc1` had a cell proliferation of 64.1 ± 20%.

The next test relates to SUM159-PT. The test is described as above. The following applies: 5 uM; 6 d. The gist of the method: as §1
Regarding `O=C(O)CNC(=O)c1c(O)c2ccccc2n(Cc2ccccc2)c1=O`, the cell proliferation came out at 99.986 ± 0.0083%.
`COc1cc(C(=O)N2CC[C@@H](O)[C@@H](N)C2)cc2nc(-c3cc4ccccc4n3CC3CC3)n(C)c12` showed a cell proliferation of 99.994 ± 0.0032%.
On the same count and under the same terms, the value for `c1ccc([C@@H]2C[C@H]2NC2CCNCC2)cc1` was 99.974 ± 0.029%.
